# Experimental data: PubChem BioAssay (Tox21)
# Results filed as inconclusive are left out. A number with no mark means an inactive call. The call rests on the fitted dose curve; in most records, active means well fitted inhibition curve with a large enough effect in the repeat runs; inconclusive means weak or mixed curves; inactive means no such curve, though single readings can be large or run the other way.
# Target: Cytochrome P450 3A4 (Homo sapiens) (UniProt P08684)
# Assay: Cytochrome P450 Family 3 Subfamily A Member 4 (CYP3A4) small molecule antagonists: luciferase reporter qHTS assay (AID 1671201); further: nearly all actives have a fitted effect of over 50% in size
# Settings: P450-Glo CYP3A4 enzyme, luciferin luminescence, 1 h; series mostly up to 115 µM; activity change, negative = inhibition: at the top concentration
# Text: National Center for Advancing Translational Sciences [NCATS]
# U.S. Environmental Protection Agency [EPA]
# National Institutes of Environmental Health Sciences [NIEHS]
# National Toxicology Program [NTP]
# U.S. Food and Drug Administration [FDA]
# Cytochrome P450 (CYP) enzymes are membrane-bound hemeproteins that play a key role in metabolism of drugs and xenobiotics. Evaluation of the effect of chemicals on CYP isozymes is useful to minimize the adverse drug reactions and toxicities in drug development process. Tox21 chemicals were tested for their effect on CYP enzyme activities by using P450-Glo (TM) screening systems (Promega Corporation, Madison, WI). These systems provide a luminescent method containing proluciferin substrates and are converted to luciferin products by CYP isozymes. The luciferin products formed are detected with a luciferin detection reagent, and the amount of light produced is proportional to CYP activity. P450-Glo (TM) CYP3A4 screening system (Catalog. No. V9910) was used to detect the compounds that interfere in CYP3A4 activity. The positive control compound used for CYP3A4 assay is ketoconazole (Sigma-Aldrich, St. Louis, MO).
# Tox21 Assay Protocol Summary:
# Two ul of enzyme-substrate mix was dispensed into medium binding white/solid 1536-well plates (Greiner Bio-One North America Inc., Monroe, NC) using a BioRaptr Flying Reagent Dispenser (FRD, Beckman Coulter, Brea, CA). Compounds dissolved in DMSO and positive control (ketoconazole) were transferred to the assay plates at 23 nl using a Pintool station (Wako, San Diego, CA). The assay plates were incubated at room temperature for 10 min. Then 2 ul of NADPH regeneration solution was added to each well of the assay plates using an FRD and incubated at room temperature for 1 h. The reaction was stopped by adding 4 ul of detection reagent using an FRD and after 20 min incubation at room temperature the luminescence signal was measured using a ViewLux plate reader (Perkin Elmer, Shelton, CT). Data were expressed as relative luminescence units.
# On the % scale 0 is the no-effect control and ±100 the full control effect.
# Cytochrome P450 3A4 (Homo sapiens), sequence (P08684 whole entry, looked up): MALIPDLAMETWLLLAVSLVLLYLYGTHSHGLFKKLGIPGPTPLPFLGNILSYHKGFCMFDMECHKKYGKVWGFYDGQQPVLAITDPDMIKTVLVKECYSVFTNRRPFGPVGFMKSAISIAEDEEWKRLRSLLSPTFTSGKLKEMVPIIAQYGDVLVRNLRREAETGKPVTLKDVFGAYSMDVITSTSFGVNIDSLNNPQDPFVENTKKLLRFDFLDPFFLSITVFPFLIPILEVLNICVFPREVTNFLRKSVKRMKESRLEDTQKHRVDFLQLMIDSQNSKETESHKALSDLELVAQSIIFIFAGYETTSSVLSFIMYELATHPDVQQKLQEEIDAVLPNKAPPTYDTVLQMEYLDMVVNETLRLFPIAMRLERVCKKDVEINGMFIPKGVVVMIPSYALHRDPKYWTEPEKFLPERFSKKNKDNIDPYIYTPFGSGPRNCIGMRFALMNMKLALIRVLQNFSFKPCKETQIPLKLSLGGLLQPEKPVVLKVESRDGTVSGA
row,SMILES,"activity change, negative = inhibition"
1,CCNS(=O)(=O)c1ccc(C)cc1,-14.3%
2,[K+],-0.248%
3,N[C@@H](CCC(=O)O)C(=O)O,3.76%
4,O=C(O)c1cc(C(=O)O)cc(C(=O)O)c1,4.25%
5,Cc1ccccc1N=C(N)N=C(N)N,-16.1%
6,CN(C)C(=O)Oc1ccc[n+](C)c1,2.39% [at 52.9 µM]
7,C=CN1CCCCCC1=O,3.32%
8,C[N+]12CCC(CC1)C(OC(=O)C(O)(c1ccccc1)c1ccccc1)C2 (stereo not given),-0.516% [at 52.9 µM]
9,CC(C)CC(C)(N)C#N (stereo not given),3.5%
10,CCCCCCCC1CCCC1=O (stereo not given),0.387%
11,CCN(C=O)CC,-1.34%
12,NC(CCC(=O)O)C(=O)O (stereo not given),9.46%
13,CC1=CCC(O)(C(C)C)CC1 (stereo not given),-22.9%
14,C[N+](C)(C)CCCCCCCCCC[N+](C)(C)C,1.4% [at 52.9 µM]
15,C[C@@H]1CCC[C@H](C)N1,0.246% [at 52.9 µM]
16,CO/N=C(\C(=O)N[C@@H]1C(=O)N2C(C(=O)O)=C(CSc3nc(=O)c(O)nn3C)CS[C@H]12)c1csc(N)n1,-29.6% [at 52.9 µM]
17,CCC(C)(CCCC(C)C)OC(C)=O (stereo not given),-2.88%
18,CC[N+](C)(CC)CCOC(=O)C1c2ccccc2Oc2ccccc21,69.8% [at 52.9 µM]
19,CCCOC(=O)CC,-6.31%
20,CC(=O)NC(=O)c1ccccc1O,0.432% [at 52.9 µM]

row,SMILES,"activity change, negative = inhibition"
1,CCCCCCCCCCOc1cc2c(=O)c(C(=O)OCC)c[nH]c2cc1OCC,13.5% [at 10.5 µM]
2,CCOCC(C)O (stereo not given),12.8%
3,CCCCOC(=O)CCC(C)=O,6%
4,CCOC(=O)COC(=O)c1ccccc1C(=O)OCC,50%
5,CC(C(=O)O)c1cccc(Oc2ccccc2)c1 (stereo not given),25.9% [at 52.9 µM]
6,C[N+]1(C)CCCC(OC(=O)C(O)(c2ccccc2)c2ccccc2)C1 (stereo not given),-7.53% [at 52.9 µM]
7,CC(=O)N[C@H]1[C@H]([C@H](O)[C@H](O)CO)OC(C(=O)O)=C[C@@H]1N=C(N)N,0.703% [at 52.9 µM]
8,CC(C)c1ccc2ncccc2c1,82.2%
9,OCCCCCO,-0.0384%
10,CC[N+](CC)(CC)CCOc1cccc(OCC[N+](CC)(CC)CC)c1OCC[N+](CC)(CC)CC,0.342% [at 52.9 µM]
11,CC(C)CCCO,11%
12,COc1cccc(OC)c1C(=O)N[C@@H]1C(=O)N2[C@@H]1SC(C)(C)[C@@H]2C(=O)O,1.68% [at 52.9 µM]
13,N[C@H](C(=O)O)[C@@H](O)c1ccc(O)c(O)c1,-1.66% [at 52.9 µM]
14,Cc1cc(C)c(N=Nc2c(O)c(S(=O)(=O)O)cc3cc(S(=O)(=O)O)ccc23)cc1C,1.68% [at 10.5 µM]
15,O=C(O)CCSCCC(=O)O,0.0096%
16,CCN1C=CN(C)C1C (stereo not given),-0.554%
17,CCCC[N+](C)(CCCC)CCCC,8.05%
18,CC1=NN(c2cccc(S(=O)(=O)O)c2)C(=O)C1,8.74%
19,CC(C)(CCC(=O)O)C(=O)O,5.9%
20,CC(C)(C)C(=O)Oc1ccc(S(=O)(=O)Nc2ccccc2C(=O)NCC(=O)O)cc1,27.2% [at 52.9 µM]
